The results in this text go back to PubChem BioAssay AID651820 (National Center for Advancing Translational Sciences (NCATS), 2012).

In all, about 340,000 compounds went through this assay and about 12,000 (3.5%) were called active. Another 18% or so got no clear call; they are omitted. For the sample, actives were picked, then their nearest neighbours and some compounds at random. Values without a mark were called inactive. The call rests on the fitted dose curve; in most records, active means well fitted inhibition curve with a large enough effect; inconclusive means small, poorly fitted or top-dose-only effect, or another doubt; inactive means no such curve, though single readings can be large or run the other way.
On the % scale 0 is the no-effect control and ±100 the full control effect; potency means the concentration at half of the fitted maximal effect.

The nature of this assay: qHTS Assay for Inhibitors of Hepatitis C Virus (HCV). To be noted: Huh7.5.1 HCVcc-Cre infection, luciferase reporter, 44 h; series mostly up to 41.8 µM; activity change, negative = inhibition: at the top concentration. In a few lines:
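Whole-lifecycle infectious HCVcc-Cre system; cells 1,000/well, compound then virus (~0.5 moi) added 4 h after plating, 44 h culture. Luciferase read 15 sec following 15 min substrate incubation, room temp.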
For orientation: Quantitative high-throughput screening tests each substance at several concentrations.
Consider `O=C(OCC(=O)N1CCN(C(=O)c2ccco2)CC1)c1c(Cl)cccc1Cl`, for which the “activity change, negative = inhibition” value is 16.5%. Turning to `CCOC(=O)[C@H]1[C@H]2COc3ccc(C)cc3[C@@H]2N2C(=O)CN(Cc3ccc(F)cc3)C(=O)[C@@]12C`, the “activity change, negative = inhibition” value is -18.6%. The same measure, in the same setting: with `Cc1cc(C)cc(-c2nnc(SCC(=O)NC3CC3)o2)c1` the figure was 0.418%. With `Cc1ccc(C)c(NC(=O)COC(=O)CSc2ccccc2)c1`, the “activity change, negative = inhibition” value is -8.78%. For `CC1=CC(C)(C)N(C(=O)CSc2nnc(-c3ccccc3)o2)c2ccc(C)cc21`, the Potency was 11.2 µM (active). Take `CC1(C)C=Cc2c(ccc3c2OC[C@@H](c2ccc(O)cc2O)C3)O1`: the “activity change, negative = inhibition” value is -7.33%.

As to `COc1ccc(-c2csc(NC(=O)c3ccc(N4C(=O)CCC4=O)cc3)n2)cc1OC`, the “activity change, negative = inhibition” value was -26.9%.

For the compound `COc1ccc(Cl)cc1C(=O)NCC#N`, the “activity change, negative = inhibition” value is -16%. In the case of `Clc1nc(NC2CCCC2)nc(N2CCOCC2)n1`, the Potency was 14.1 µM (active).

Consider `C#CCNc1ccc(C(=O)OCC)cc1`, for which the “activity change, negative = inhibition” value is 20.7%.

Consider `Cc1ccc(CNC(=O)c2cccc3c2C(=O)c2ccc(N4CCC(C)CC4)cc2S3(=O)=O)cc1`, for which the Potency was 10 µM (active). As for `O=C1NC(=O)C(CCc2ccccc2)(c2ccccc2)N1` (centres undefined), the “activity change, negative = inhibition” value was -0.263%. Same read-out and setting: with `CN(C)CCOC1c2ccccc2-c2ccccc21` the figure was -15.1%; with `O=C(CSc1nnc(N2CCOCC2)n1-c1cccc(F)c1)N1CCN(c2ccccn2)CC1`, 2.86%. Regarding `OC(CNCC1CCCO1)Cn1c2ccc(Br)cc2c2cc(Br)ccc21` (centres undefined), the Potency is 35.5 µM (active). With `O=C(c1ccc2c(c1)N(Cc1ccc(F)cc1)C(=O)CS2)N1CCOCC1`, the “activity change, negative = inhibition” value is 14.1%.

For the compound `COC(=O)c1sccc1NC(=O)c1cc(OC)c(OC)c(OC)c1`, the “activity change, negative = inhibition” value was -10.6%. Consider `OCC[C@H]1C[C@H](O)[C@@H](O)[C@]2(CCc3ccccc3O2)O1`, for which the “activity change, negative = inhibition” value was -5.5%. Regarding `Cc1cccc(-n2ncc3c(=O)[nH]c(SCC(=O)Nc4cc(C)on4)nc32)c1`, the “activity change, negative = inhibition” value is 0.218%. With `CC(NC(=O)CSc1nc2c(cc1C#N)CN(C)CC2)c1ccccc1` (centres undefined), the “activity change, negative = inhibition” value was -20.5%.

Turning to `COC(=O)c1nc(NC(=O)c2ccc(C(C)(C)C)cc2)n[nH]1`, the “activity change, negative = inhibition” value is 17.8%. `CCOC(=O)N1CCN(C(c2cccnc2)c2ccc3cccnc3c2O)CC1` (centres undefined): the “activity change, negative = inhibition” value was -17.6%.

`CCN(CC)S(=O)(=O)c1ccc(Cl)c(C(=O)NCCN2CCOCC2)c1`: the “activity change, negative = inhibition” value is -1.51%. Take `CN(C)CCCCCN(C)Cc1cc2ccccc2o1`: the Potency was 3.16 µM (active).

As for `Cc1ccc(CNC(=O)c2ccc3c(c2)S(=O)(=O)c2ccccc2C3=O)cc1`, the “activity change, negative = inhibition” value was -24.7%.

As for `COc1cccc(-c2nc(CS(=O)CC(=O)NCc3ccc(F)cc3)c(C)o2)c1` (centres undefined), the “activity change, negative = inhibition” value is -6.07%.

Turning to `CCOC(=O)c1ccccc1NC(=O)CSc1nc2c(sc(=S)n2CC)c(=O)[nH]1`, the “activity change, negative = inhibition” value was 18.2%. On to `Cc1cccc(CC2(O)C(=O)Nc3ccccc32)n1` (centres undefined), for which the “activity change, negative = inhibition” value was 4.09%. Regarding `O=C(COC(=O)CSc1ccccc1)Nc1ccc(F)cc1F`, the “activity change, negative = inhibition” value was -7.26%.

For `CN(O)C(=S)c1ccccc1`, the “activity change, negative = inhibition” value is -10.2%. Take `Cc1c(C(=O)Nc2cccc(S(=O)(=O)N3CCOCC3)c2)oc2ccccc12`: the Potency is 14.1 µM (active). With `O=C(NC(=S)Nc1ccc(S(=O)(=O)N2CCOCC2)cc1)c1ccccc1[N+](=O)[O-]`, the “activity change, negative = inhibition” value was 4.14%. Take `Cc1ccc(NS(=O)(=O)c2ccc(C(=O)NCCCN3CCOCC3)cc2)cc1`: the “activity change, negative = inhibition” value is 7.11%. `O=C(NCC1CCCO1)c1ccc(S(=O)(=O)Nc2ccc(F)cc2)cc1` (centres undefined): the “activity change, negative = inhibition” value is 9.57%. `OCC1(Cc2ccccc2)CCN(Cc2cc3ccccc3o2)CC1`: the “activity change, negative = inhibition” value is 1.23%.

`Cc1cccc(NC(=S)N(CCN(C)C)C(C)c2ccco2)c1` (centres undefined): the “activity change, negative = inhibition” value was 21.8%. Take `N#C/C(=C(/O)Cc1cccc2ccccc12)c1nc2ccccc2s1`: the “activity change, negative = inhibition” value is 13.7%.

For `O=C1C=C(c2cccc(Cl)c2)C[C@@H](c2ccc(F)cc2)C1`, the “activity change, negative = inhibition” value was -5.95%. Turning to `Cc1cc(O)c(Sc2ccccc2)c(=O)o1`, the “activity change, negative = inhibition” value was 4.91%. With `CC(C)(C)OC(=O)C[C@@H]1C/C=C\C[C@@H](CC(=O)NCCO)C(=O)N[C@H](Cc2c[nH]c3ccccc23)COC1=O`, the “activity change, negative = inhibition” value is 12.1%. Consider `N[C@@H](Cc1ccccc1)C(=O)N1CCOCC1`, for which the “activity change, negative = inhibition” value is 1.81%. Still for that read-out and setting: with `CCOC(=O)Cn1c(SC)nc2sc3c(c2c1=O)CC(C)(C)OC3` the figure was -22%.

With `O=C(Nc1ccccc1)Nc1nc2ccccc2s1`, the “activity change, negative = inhibition” value is -12.9%. `CCOc1ccc(C(=O)Nc2ccc(S(=O)(=O)Nc3cc(C)on3)cc2)cc1`: the Potency was 1.12 µM (active). `CC1CCCCC1NC(=O)/C(C#N)=C/C=C/c1ccccc1[N+](=O)[O-]` (centres undefined): the Potency was 11.2 µM (active). Turning to `COc1ccc(CCNC2=C(Cl)C(=O)N(Cc3ccccc3)C2=O)cc1OC`, the Potency was 12.6 µM (active). On to `Cc1cc(C)c(C)c(S(=O)(=O)N2CCN(C(=O)c3ccc4c(=O)n5c(nc4c3)CCC5)CC2)c1C`, for which the “activity change, negative = inhibition” value was -7.77%.

Take `CCC(CO)Oc1cc(NC(=O)c2cccc(F)c2)c2ncn(C(C)C)c2c1` (centres undefined): the Potency is 0.562 µM (active). As to `N#Cc1c(-c2ccccc2)c(-c2ccccc2)n[nH]c1=O`, the “activity change, negative = inhibition” value was 10.3%.
